The record followed here is PubChem BioAssay (Tox21).

Inconclusive results are not listed. A number with no mark means an inactive call. Calls follow the shape of the dose curve; as a rule, active = well fitted activation curve with a large enough effect in the signal ratio in the repeat runs (not every such curve was filed as active); inconclusive = weak or mixed curves, or effect the other way; inactive = flat fitted curve, though single readings scatter; the % refers to the signal ratio.
% is scaled to controls: 0 for no effect and ±100 for the full control effect.

The target in the assay is Estrogen receptor beta (Homo sapiens) (UniProt Q92731). The assay is described as follows: qHTS assay to identify small molecule agonists of the estrogen receptor beta (ER-beta) signaling pathway (AID 1259377). The settings on record: ER-beta-UAS-bla HEK293T, beta-lactamase FRET ratio, 16 h; series mostly up to 92.4 µM; activation: at the top concentration. The source says: U.S. Tox21 Program National Center for Advancing Translational Sciences [NCATS] NIH Chemical Genomics Center [NCGC] U.S. Environmental Protection Agency [EPA] National Institutes of Environmental Health Sciences [NIEHS] National Toxicology Program [NTP] U.S. Food and Drug Administration [FDA] Tox21 Assay Overview: Estrogen receptor (ER), a nuclear hormone receptor, plays an important role in development, metabolic homeostasis and reproduction. Two subtypes of ER, ER-alpha and ER-beta, have similar expression patterns with some uniqueness in both types. Endocrine disrupting chemicals (EDCs) and their interactions with steroid hormone receptors like ER causes disruption of normal endocrine function. To identify the compounds that activate ER signaling, an ER beta-UAS-bla GripTite cell line (Life technologies, Madison, WI, USA) containing a beta-lactamase reporter gene under the control of an Upstream Activator Sequence (UAS) was used to screen Tox21 10K compound library.
Sequence of Estrogen receptor beta (Homo sapiens) (Q92731 whole entry, looked up): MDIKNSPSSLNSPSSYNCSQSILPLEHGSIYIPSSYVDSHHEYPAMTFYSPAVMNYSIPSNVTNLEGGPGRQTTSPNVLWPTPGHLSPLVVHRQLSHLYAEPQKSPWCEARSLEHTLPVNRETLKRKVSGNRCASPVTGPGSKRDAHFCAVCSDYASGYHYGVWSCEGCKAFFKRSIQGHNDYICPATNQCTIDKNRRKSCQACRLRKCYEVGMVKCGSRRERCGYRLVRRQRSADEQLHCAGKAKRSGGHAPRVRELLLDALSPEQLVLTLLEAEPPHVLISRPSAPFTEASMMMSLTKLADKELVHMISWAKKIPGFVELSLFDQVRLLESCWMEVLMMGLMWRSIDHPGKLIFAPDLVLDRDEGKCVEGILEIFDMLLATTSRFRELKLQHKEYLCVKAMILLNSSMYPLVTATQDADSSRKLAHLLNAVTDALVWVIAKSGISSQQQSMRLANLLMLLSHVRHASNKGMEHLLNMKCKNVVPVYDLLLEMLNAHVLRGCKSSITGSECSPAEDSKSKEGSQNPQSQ
Tox21 Assay Protocol Summary: ER-beta-UAS-bla HEK293T cells were dispensed at 2,000 cells/5 uL of assay medium containing 2% charcoal stripped FBS per well into black wall/clear-bottom 1536-well plates using a Multidrop Combi (ThermoFisher Scientific, Waltham, MA) dispenser. After the assay plates were incubated at a 37C and 5% CO2 for 6 hr, 23 nL of compounds dissolved in DMSO, positive controls or DMSO only was transferred to the assay plate by a Pintool station (Kalypsys, San Diego, CA). The plates were incubated at 37C and 5% CO2 for 16 hr. Then 1 uL of LiveBLAzerTM B/G FRET substrate was added using a BioRAPTR FRD (Flying Reagent Dispenser, Aurora Discovery, San Diego, CA). After the plates were incubated at room temperature for 2 hours, fluorescence intensity was measured by an Envision plate reader (PerkinElmer, Shelton, CT).
On to `CN(C)CCCN(C)C`, for which the activation is -0.616% [at 8.39 µM].

`CCCCN=C(N)N=C(N)N`: the “activation” value was 0.478% [at 42.5 µM].

As to `CC(=O)SCC(CC(=O)c1ccc(C)cc1)C(=O)O` (stereo not given), the “activation” value is 6.06% [at 42.5 µM].

As for `Clc1cc(Cl)c(Cl)c(Cl)c1Cl`, the “activation” value is -1.36%.

Regarding `CC[N+](C)(CC)CC`, the “activation” value is -0.762%.

For the molecule `O=S(=O)(O)CC(O)CCl` (stereo not given), the “activation” value was 0.33%.

`CC(C)c1cc(C(C)C)cc(C(C)C)c1`: the “activation” value is -0.362%.

With `C=C(C)C(=O)OCCCC`, the “activation” value is 9.12%.

Turning to `CCCCc1ccc(Cl)cc1`, the “activation” value was -1.07%.

As to `C/C(Cl)=C/CCl`, the “activation” value was 5.15%.

In the case of `OCCC(F)(F)C(F)(F)C(F)(F)C(F)(F)C(F)(F)C(F)(F)F`, the “activation” value is 6.14%.

As for `CCN(CC)CC(=O)Oc1ccc(NC(C)=O)cc1`, the “activation” value is 3.69% [at 42.5 µM].

As for `N[C@H]1C(O)O[C@H](CO)[C@@H](O)[C@@H]1O` (stereo not given in full), the “activation” value is 0.0154% [at 42.5 µM].

For the molecule `CCO/C=C1\N=C(c2ccccc2)OC1=O`, the “activation” value is -1.34%.

As to `O=S(=O)(O)c1cc(I)c(O)c2ncccc12`, the “activation” value is 6.58% [at 42.5 µM].

As to `NC(=O)CC[C@@H](N)C(=O)O`, the “activation” value was -1.57% [at 42.5 µM].

For `BrCCOc1ccccc1`, the “activation” value is 1.52%.

With `CC(C)(C)C(=O)CC(=O)C(C)(C)C`, the “activation” value was -5.53%.

For the molecule `CC(C)C(C)C`, the “activation” value is -1.2%.

Consider `O=C1CC2(CCCC2)CC(=O)N1CCNCC1COc2ccccc2O1` (stereo not given), for which the “activation” value is -0.988% [at 42.5 µM].

On to `CCCc1ncc(C(=O)O)s1`, for which the “activation” value is -0.136% [at 42.5 µM].

As for `CC(C)CC(O)Cc1ccccc1` (stereo not given), the “activation” value was 10%.

With `CC(C)(C)NCC(O)COc1cccc2c1CCC(=O)N2` (stereo not given), the “activation” value was 6.61% [at 42.5 µM].

With `CC(CC(=O)Cl)CC(C)(C)C` (stereo not given), the “activation” value is 1.44%.

For the molecule `CC(O)C(CO)C(C)O` (stereo not given), the “activation” value was 2.81%.

As for `C[C@@H](CN1CC(=O)NC(=O)C1)N1CC(=O)NC(=O)C1`, the “activation” value is -0.206% [at 42.5 µM].

Take `O=C(O)CCC(=O)Nc1ccc(S(=O)(=O)Nc2nccs2)cc1`: the “activation” value is -1% [at 42.5 µM].

As for `CC1(C)CC(N)CC(C)(C)N1`, the “activation” value was 11%.

Regarding `c1coc(Cn2cccc2)c1`, the “activation” value was 4.18%.

On to `C=CCN(CC=C)CC=C`, for which the “activation” value was 0.155%.

For the molecule `CNC(C)=O`, the “activation” value was 4.59%.

As for `Cc1ccccc1OCC(=O)O`, the “activation” value was -0.0559%.

With `O=C(O)/C=C(\CC(=O)O)C(=O)O`, the “activation” value was 5.91% [at 42.5 µM].

With `COc1cc(C(=O)NC2CCCNC2)cc(OC)c1OC` (stereo not given), the “activation” value is 5.21% [at 42.5 µM].

For the molecule `CCCC(=O)C(CC)Sc1ccoc1C` (stereo not given), the “activation” value is -0.284%.

Take `C[n+]1ccccc1/C=N/O`: the “activation” value is 3.76% [at 42.5 µM].

Turning to `O=C1Nc2ccccc2C1=O`, the “activation” value was 1.64%.

With `Cc1ccc(O)c([N+](=O)[O-])c1`, the “activation” value was -1.04%.

For `CCCCC(CC)CCC(CC(C)C)OS(=O)(=O)O` (stereo not given), the “activation” value was 5.32%.

Regarding `CC(C)(C)C(=O)CCc1ccc(Cl)cc1`, the “activation” value was 2.48%.
